Compounds with a hit are over-represented: about 21% of the library has one in this group of screens.
IL-1B inflam inh: qHTS for Inhibitors of Inflammasome Signaling: IL-1-beta AlphaLISA Primary Screen | AID 743279, 2014 | 360,000 tested, 4.7% active | activity change, % at 57.5 µM | THP-1 LPS/ATP IL-1B secretion, AlphaLISA, 16 h; hits give low values; in the data active = activity change below about -50%; inconclusive = mostly about -30% to -49%; also: % is scaled to controls: 0 for no effect and ±100 for the full control effect
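Secreted IL-1B measured by AlphaLISA bead assay after 16 h compound exposure of THP-1 cells; compounds (final up to 57.5 uM) added 1 h before LPS (250 ng/mL) and ATP (1.25 mM) stimulation; lower signal means less secretion.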
ClpP mod: qHTS Assay for Activators of ClpP; ATP-dependent Clp protease proteolytic subunit (Bacillus subtilis (strain 168)), P80244; purified B. subtilis ClpP, FRET peptide cleavage, 20 min; Potency, µM (doses to about 57.5 µM), without a hit: at the highest dose activity change, negative = active; 340,000 tested, 1.9% active; AID 651965, 2013; active = well fitted falling curve with a large enough effect; inconclusive = small, poorly fitted or top-dose-only effect; inactive = no such curve, though single readings can be large or run the other way; also: potency is read from the fitted curve at half-maximal effect; the source files actives as falling curves though it sought activators and does not explain the sign; nearly all actives have a fitted effect of over 65% in size
Target sequence (P80244 whole entry, looked up): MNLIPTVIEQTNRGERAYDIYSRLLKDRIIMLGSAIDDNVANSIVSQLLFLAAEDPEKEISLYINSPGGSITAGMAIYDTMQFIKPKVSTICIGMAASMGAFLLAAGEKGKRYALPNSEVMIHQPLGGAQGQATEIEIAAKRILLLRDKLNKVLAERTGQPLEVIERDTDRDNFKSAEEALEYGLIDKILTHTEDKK
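FRET quenching reversal measured ClpP activation: 10 microg/mL B. subtilis ClpP at pH 8 with the FRET-FV decapeptide, read at 430 nm after 320 nm excitation. The 20-min minus 0-min signal was scaled between DMSO/no-enzyme wells and ADEP (5.8 microM final).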
TDP1 cell CPT: qHTS for Inhibitors of human tyrosyl-DNA phosphodiesterase 1 (TDP1): qHTS in cells in presence of CPT; chicken DT40 Tdp1-/-;hTDP1 cells + 20 nM CPT, ATP luminescence, 48 h; Potency, µM (top dose mostly 46.2 µM), inactives show at the top dose activity change, negative = growth inhibition, usual class: inhibitors; 420,000 tested, 12% active; AID 686979, 2013; also: potency is read from the fitted curve at half-maximal effect; % is scaled to controls: 0 for no effect and ±100 for the full control effect; nearly all actives have a fitted effect of over 55% in size
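Chicken DT40 Tdp1-/- cells complemented with human TDP1, 400 cells/well, exposed to compounds plus 20 nM camptothecin for at least 48 h at 37 C; viability read as ATP content by CellTiter-Glo luminescence.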
DRD3 agonist: qHTS of D3 Dopamine Receptor Agonist: qHTS; 410,000 tested, 0.58% active; AID 652048, 2013; max activation, %; D3R DiscoveRx beta-arrestin cells, luminescence, 90 min; in the data active = max activation above about 30%; also: 0% is about no effect
Target sequence (P35462 whole entry, looked up): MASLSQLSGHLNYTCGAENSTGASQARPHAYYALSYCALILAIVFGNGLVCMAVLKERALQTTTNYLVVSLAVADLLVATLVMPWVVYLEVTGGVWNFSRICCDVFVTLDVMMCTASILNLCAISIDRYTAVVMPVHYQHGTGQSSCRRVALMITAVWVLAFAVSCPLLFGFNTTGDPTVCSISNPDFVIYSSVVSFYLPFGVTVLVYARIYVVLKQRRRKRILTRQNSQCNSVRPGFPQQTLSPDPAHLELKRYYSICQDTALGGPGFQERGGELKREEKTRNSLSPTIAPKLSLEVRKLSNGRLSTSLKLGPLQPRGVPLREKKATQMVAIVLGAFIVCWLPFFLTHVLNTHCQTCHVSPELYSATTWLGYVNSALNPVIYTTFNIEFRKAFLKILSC
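Agonist-mode cell screen: cells plated at 1500/well and incubated overnight at 37 °C, then exposed to library compounds for 90 min at 37 °C. Detection reagent was added for 30–60 min at room temperature, and luminescence was read.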
DT40 TDP1 no CPT: qHTS for Inhibitors of human tyrosyl-DNA phosphodiesterase 1 (TDP1): qHTS in cells in absence of CPT; DT40 Tdp1-/- hTDP1 cells, no CPT, ATP luminescence, 48 h; Potency, µM (top dose mostly 46.2 µM), for inactives: top-dose activity change, negative = growth inhibition, actives largely listed as inhibitors; 420,000 tested, 15% active; AID 686978, 2013; also: potency is read from the fitted curve at half-maximal effect; % is scaled to controls: 0 for no effect and ±100 for the full control effect; nearly all actives have a fitted effect of over 55% in size
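Chicken DT40 Tdp1-/- cells stably complemented with human TDP1 were seeded at 400 cells/well with DMSO in place of 20 nM camptothecin. After compound pinning, cells grew at least 48 hr at 37 °C; viability read by CellTiter-Glo luminescence.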
DRD3 antagonist: qHTS of D3 Dopamine Receptor Antagonist: qHTS. D(3) dopamine receptor (Homo sapiens), P35462. AID 652054, 2013. D3R cells, DiscoveRx beta-arrestin luminescence, antagonist mode; hits give low values. 360,000 tested, 2.5% active. max response, negative = inhibition, %; in the data active = max response below about -50%; inconclusive = no clear call, values can overlap the other calls; also: % is scaled to controls: 0 for no effect and ±100 for the full control effect
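Cells expressing the human receptor were seeded at 1500 cells/well, incubated overnight at 37 degrees C in 5% CO2, then exposed to library compounds with dopamine controls for 90 minutes at 37 degrees C before luminescent detection.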
Starred values were filed as active, the others as inactive; ? = inconclusive; . = no result given. Unless noted, calls follow the shape of the dose curve; as a rule, active = well fitted inhibition curve with a large enough effect; inconclusive = small, poorly fitted or top-dose-only effect; inactive = flat fitted curve, though single readings scatter.

SMILES | IL-1B inflam inh | ClpP mod | TDP1 cell CPT | DRD3 agonist | DT40 TDP1 no CPT | DRD3 antagonist
Cc1ccccc1Cn1c(C)c(C(=O)NCC(C)C)sc1=O | -8 | 1% | ? | 9 | ? | 25
CC12CCC(=O)N1C(C(=O)N1CCN(S(=O)(=O)c3ccc(F)c(F)c3)CC1)CS2 (stereo not drawn) | 3 | . | 4% | 9 | -19% | 1
CCCCn1cc(S(=O)(=O)c2ccc(OC)cc2)c(=O)c2cc(F)c(N3CCOCC3)cc21 | . | ? | ? | -9 | ? | .
COc1ccc(NC(=O)c2nc(SC)ncc2Cl)cc1 | 2 | 1% | -14% | 0 | 1% | -5
COc1ccc(-c2cn3nc(N4CCCC(C(=O)Nc5cccc(OC)c5)C4)sc3n2)cc1 (stereo not drawn) | . | -1% | 21µM* | -11 | 23µM* | .
CCOc1ccc(-c2[nH]ncc2Oc2ccccc2OC)c(O)c1 | -20 | -2% | -24% | 3 | ? | 18
CC(C)N(C(=O)Cn1cc(SCC(=O)Nc2ccccc2C(F)(F)F)c2ccccc21)C(C)C | . | -1% | -6% | -13 | -17% | .
Cc1ccc(S(=O)(=O)N(CC(=O)NCc2ccncc2)Cc2ccc(F)cc2)cc1 | -13 | . | ? | 2 | ? | -10
O=C(N/N=C/c1c[nH]c2ccccc12)c1cc(Cl)ccc1O | 4 | ? | ? | -9 | -8% | 2
CCCC(CCC)=NNC(=O)CN(Cc1ccccc1)S(=O)(=O)c1ccccc1 | -2 | 2% | 6% | 4 | 5% | 7
Cc1c(C(=O)Nc2cccc(C(F)(F)F)c2)sc2nc3n(c(=O)c12)CCC3 | . | 0% | 23µM* | 5 | 23µM* | .
Cc1cccc(OCc2nc3ccccc3c(=O)n2N)c1 | -23 | 0% | ? | 5 | 29µM* | 6
COc1ccc(Nc2nc(-c3cccs3)cs2)cc1 | 4 | -4% | 21µM* | 1 | 23µM* | 15
Cc1ccc(NC(=O)C(=O)Nc2ccc(C)cn2)nc1 | -17 | . | -14% | 24 | -10% | -15
CC1(C)CC(NC(=O)c2ccc(Cl)c(S(=O)(=O)N(Cc3ccccc3)c3ccccc3)c2)CC(C)(C)N1 | -110* | -1% | ? | -10 | ? | -23
Cc1ccnc(NC(=O)c2ccc(S(=O)(=O)NCc3ccco3)cc2)c1 | -1 | . | 21µM* | -7 | ? | -2
COc1ccc(CNC(=O)C2CCN(C(=O)c3csc(Nc4ccc(C)cc4)n3)CC2)cc1 | -53* | . | ? | -9 | ? | -9
CC(C)Nc1ccc(C(CC(N)=O)NC(=O)Cc2ccc(Br)cc2)cc1[N+](=O)[O-] (stereo not drawn) | -9 | 2% | 13µM* | -16 | 21µM* | -16
Cc1cc(Cl)ccc1Oc1nccc(N(C)C)c1C#N | -70* | 1% | ? | 28 | 16µM* | 6
COc1ccc(CNC(=O)c2cnn(-c3ccc(OC)cc3)c2C2CCN(C(=O)OC(C)(C)C)CC2)cc1 | . | 2% | ? | -1 | ? | .
Oc1ccc2ccccc2c1CNc1ccc2ccccc2c1 | -100* | . | -9% | -3 | ? | ?
COC(=O)c1c(C)[nH]c(C(=O)OC(C)C(=O)NC2CCCCC2C)c1C (stereo not drawn) | 0 | -3% | 12µM* | 2 | ? | -16
O=C1Nc2ccccc2/C1=N\N=C\c1ccc(O)c(O)c1 | -71* | . | ? | -1 | ? | -11
COC(=O)c1ccc2c(c1O)C(=O)c1ccccc1C2=O | ? | 0% | 23µM* | 0 | 21µM* | -29
COc1ccc(OC)c(N/C(=N/C(=S)Nc2ccccc2)Nc2nc(C)cc(C)n2)c1 | -2 | -2% | ? | 1 | 8.2µM* | 17
SMILES | IL-1B inflam inh | ClpP mod | TDP1 cell CPT | DRD3 agonist | DT40 TDP1 no CPT | DRD3 antagonist
CCc1ccc(C2CC(=O)Nc3c2c(=O)n(C)c2ncnn32)cc1 (stereo not drawn) | . | -5% | . | -12 | . | .
O=C(c1ccc(CS(=O)c2ccccc2Cl)o1)N1CCOCC1 (stereo not drawn) | 10 | -1% | -7% | 4 | 13% | -2
Cc1cc(C)c(C2=CC(=O)C[C@H](c3ccc4c(c3)OCO4)C2)c(C)c1 | 8 | 0% | 18µM* | 2 | ? | 3
CN1CCC/C1=C1/C(=O)N(c2ccccc2)N=C1NC(=O)Nc1cccc(Cl)c1 | -12 | 3% | 8.2µM* | -8 | 15µM* | -18
CCN(CC)CCn1c2ccccc2c2cnc(N)c(C#N)c21 | -104* | 14µM* | ? | -7 | 21µM* | 0
COc1ccccc1NC(=O)COC(=O)c1cc([N+](=O)[O-])ccc1N1CCCC1 | 1 | 2% | ? | 1 | ? | -7
CCOC(=O)Nc1ccc2c(c1)N(C(=O)CCN1CCN3CCCC3C1)c1ccccc1CC2 (stereo not drawn) | -11 | -1% | 1% | -6 | -18% | -28
Cc1ccc([N+](=O)[O-])cc1NC(=O)C(C)NS(=O)(=O)c1ccc(F)cc1 (stereo not drawn) | 18 | . | 9% | 0 | -16% | -11
CC(C)c1nnc(NC(=O)c2nc(S(=O)(=O)Cc3ccccc3)ncc2Cl)s1 | -103* | 0% | 5.8µM* | -24 | 9.2µM* | -64*
CC(=O)Oc1ccc(/C=N\NC(=O)c2cc3c(ccc4ccccc43)o2)cc1 | ? | 3% | ? | -3 | ? | 10
COc1ccc(C)cc1Nc1nc(N)c2cc(OC)c(OC)cc2n1 | -92* | -29% | 4.6µM* | -3 | 23µM* | -5
Cc1ccc(NC(=O)c2cc(-c3cccs3)nc3ccccc23)nc1 | ? | . | 23µM* | 7 | 13µM* | 75
CC1(C)CC(=O)C=C(c2cccc3c2sc2ccccc23)C1 | 0 | -1% | -16% | -3 | ? | -11
CCCN(CC(=O)Nc1ccccc1OC)C(=O)c1ccncc1 | 2 | . | -2% | 0 | -5% | -4
N#Cc1c(N)oc(-c2ccco2)c1-c1ccco1 | ? | 25µM* | ? | 6 | 16µM* | ?

Bioassay records: PubChem, National Center for Advancing Translational Sciences (NCATS)
